# Data: PubChem BioAssay (NCATS)
# Several values for one entry are separate records, joined by “and”; a condition that tells them apart may be missing. Equal entries are not always repeated. Results filed as inconclusive are left out. Activity calls are given as the source filed them. Unless noted, calls follow the shape of the full dose curve.
# Tests used:
# [1] = target: Bile acid receptor (Homo sapiens) (UniProt Q96RI1); experiment: qHTS assay for small molecule agonists of farnesoid X receptor signaling (AID 588527); settings: HEK293T FXR-UAS-bla, beta-lactamase ratio, 16 h; activation: stronger effect = higher value;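 also: series mostly up to about 77 µM; 0% = vehicle basal and 100% = reference agonist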
# Sequence of Bile acid receptor (Homo sapiens) (Q96RI1 whole entry, looked up): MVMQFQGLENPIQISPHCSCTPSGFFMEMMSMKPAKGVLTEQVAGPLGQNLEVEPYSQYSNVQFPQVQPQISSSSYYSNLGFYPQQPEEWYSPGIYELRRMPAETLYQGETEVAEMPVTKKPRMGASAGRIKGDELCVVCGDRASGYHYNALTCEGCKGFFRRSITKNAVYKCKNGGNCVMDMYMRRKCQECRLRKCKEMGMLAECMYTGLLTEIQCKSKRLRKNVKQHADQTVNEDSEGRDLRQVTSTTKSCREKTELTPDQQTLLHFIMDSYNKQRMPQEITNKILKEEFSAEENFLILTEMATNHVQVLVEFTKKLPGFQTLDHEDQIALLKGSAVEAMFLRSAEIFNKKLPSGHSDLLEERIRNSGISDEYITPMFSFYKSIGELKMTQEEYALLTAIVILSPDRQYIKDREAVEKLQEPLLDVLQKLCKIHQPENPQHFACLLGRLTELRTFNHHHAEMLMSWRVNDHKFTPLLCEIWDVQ
# Outline: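 FXR-UAS-bla HEK293T, 10% dialyzed FBS; cpds up to 92 uM titration, 16 h 37 C; CCF4 dye 2 h RT; fluorescence. Normalized to chenodeoxycholic acid 100 uM (100%) and DMSO (0%); Hill fit gives EC50, efficacy.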
# [2] = target: Peroxisome proliferator-activated receptor delta (Homo sapiens) (UniProt Q03181); experiment: qHTS assay for small molecule agonists of peroxisome proliferator-activated receptor delta signaling (AID 588534);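 also: 0% = DMSO basal wells and 100% = positive control agonist at 10 µM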
# Sequence of Peroxisome proliferator-activated receptor delta (Homo sapiens) (Q03181 whole entry, looked up): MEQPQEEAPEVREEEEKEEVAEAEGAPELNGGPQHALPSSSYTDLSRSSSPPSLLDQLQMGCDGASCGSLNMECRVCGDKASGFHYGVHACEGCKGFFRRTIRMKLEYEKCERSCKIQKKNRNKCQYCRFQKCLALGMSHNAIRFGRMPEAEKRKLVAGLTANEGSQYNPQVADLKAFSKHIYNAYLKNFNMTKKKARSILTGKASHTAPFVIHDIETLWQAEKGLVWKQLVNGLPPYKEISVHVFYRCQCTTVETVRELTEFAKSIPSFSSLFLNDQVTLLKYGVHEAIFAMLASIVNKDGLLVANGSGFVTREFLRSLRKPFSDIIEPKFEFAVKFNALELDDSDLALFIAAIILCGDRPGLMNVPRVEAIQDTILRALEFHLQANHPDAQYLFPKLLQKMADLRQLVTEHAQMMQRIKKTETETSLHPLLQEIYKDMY
# Outline: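 Reporter cells were plated and held 5 hrs at 37 C before compounds were added. After 18 hrs at 37 C, CCF4 dye was loaded for 2 hrs at RT and fluorescence measured.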
# [3] = target: Cytochrome P450 3A4 (Homo sapiens) (UniProt P08684); experiment: qHTS Assay for Inhibitors and Substrates of Cytochrome P450 3A4 (AID 884; active = well fitted curve in the direction sought with a large enough effect; an effect the other way counts as inactive or inconclusive; also: potency is read from the fitted curve at half-maximal effect; nearly all actives have a fitted effect of over 50% in size)
# Sequence of Cytochrome P450 3A4 (Homo sapiens) (P08684 whole entry, looked up): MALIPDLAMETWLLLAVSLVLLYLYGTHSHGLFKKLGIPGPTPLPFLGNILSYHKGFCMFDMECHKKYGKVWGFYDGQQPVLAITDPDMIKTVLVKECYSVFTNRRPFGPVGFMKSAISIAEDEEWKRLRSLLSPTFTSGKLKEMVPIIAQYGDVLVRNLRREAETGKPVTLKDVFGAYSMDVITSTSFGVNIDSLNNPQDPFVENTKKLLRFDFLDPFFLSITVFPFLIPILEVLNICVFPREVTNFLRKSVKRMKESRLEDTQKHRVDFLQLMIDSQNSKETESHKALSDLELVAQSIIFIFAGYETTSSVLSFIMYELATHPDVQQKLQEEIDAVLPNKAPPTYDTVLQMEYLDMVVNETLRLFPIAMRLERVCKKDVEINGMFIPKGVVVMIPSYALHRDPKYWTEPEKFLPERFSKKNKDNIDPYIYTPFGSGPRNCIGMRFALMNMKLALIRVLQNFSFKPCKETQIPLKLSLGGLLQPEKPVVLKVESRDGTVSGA
# Outline: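 20 nM human CYP3A4 with 25 uM Luciferin-PPXE (at KM) in 200 mM KPO4, preincubated 10 min with compound; NADPH regeneration started a 60 min RT reaction. Luciferin detected by luminescence, normalized to 57 uM ketoconazole as full inhibition.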
# [4] = target: Cytochrome P450 3A4 (Homo sapiens) (UniProt P08684); experiment: qHTS Assay for Activators of Cytochrome P450 3A4 (AID 885; active = well fitted curve in the direction sought with a large enough effect; an effect the other way counts as inactive or inconclusive; also: nearly all actives have a fitted effect of over 65% in size)
# Outline: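 20nM CYP3A4 + 25uM Luciferin-PPXE (=KM), 200mM KPO4; cpd 10 min RT; NADPH regen, 60 min RT; stop w/ detection buffer, 20 min; luminescence. Normalized to 57 uM ketoconazole.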
# [5] = target: Voltage-gated inwardly rectifying potassium channel KCNH2 (Homo sapiens) (UniProt Q12809); experiment: qHTS Assay for Small Molecule Inhibitors of the Human hERG Channel Activity (AID 588834; active = well fitted curve in the direction sought with a large enough effect; an effect the other way counts as inactive or inconclusive;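 also: top concentration of the series differs between compounds; % is scaled to controls: 0 for no effect and ±100 for the full control effect; lower thallium flux fluorescence means stronger hERG block; nearly all actives have a fitted effect of over 50% in size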)
# Sequence of Voltage-gated inwardly rectifying potassium channel KCNH2 (Homo sapiens) (Q12809 whole entry, looked up): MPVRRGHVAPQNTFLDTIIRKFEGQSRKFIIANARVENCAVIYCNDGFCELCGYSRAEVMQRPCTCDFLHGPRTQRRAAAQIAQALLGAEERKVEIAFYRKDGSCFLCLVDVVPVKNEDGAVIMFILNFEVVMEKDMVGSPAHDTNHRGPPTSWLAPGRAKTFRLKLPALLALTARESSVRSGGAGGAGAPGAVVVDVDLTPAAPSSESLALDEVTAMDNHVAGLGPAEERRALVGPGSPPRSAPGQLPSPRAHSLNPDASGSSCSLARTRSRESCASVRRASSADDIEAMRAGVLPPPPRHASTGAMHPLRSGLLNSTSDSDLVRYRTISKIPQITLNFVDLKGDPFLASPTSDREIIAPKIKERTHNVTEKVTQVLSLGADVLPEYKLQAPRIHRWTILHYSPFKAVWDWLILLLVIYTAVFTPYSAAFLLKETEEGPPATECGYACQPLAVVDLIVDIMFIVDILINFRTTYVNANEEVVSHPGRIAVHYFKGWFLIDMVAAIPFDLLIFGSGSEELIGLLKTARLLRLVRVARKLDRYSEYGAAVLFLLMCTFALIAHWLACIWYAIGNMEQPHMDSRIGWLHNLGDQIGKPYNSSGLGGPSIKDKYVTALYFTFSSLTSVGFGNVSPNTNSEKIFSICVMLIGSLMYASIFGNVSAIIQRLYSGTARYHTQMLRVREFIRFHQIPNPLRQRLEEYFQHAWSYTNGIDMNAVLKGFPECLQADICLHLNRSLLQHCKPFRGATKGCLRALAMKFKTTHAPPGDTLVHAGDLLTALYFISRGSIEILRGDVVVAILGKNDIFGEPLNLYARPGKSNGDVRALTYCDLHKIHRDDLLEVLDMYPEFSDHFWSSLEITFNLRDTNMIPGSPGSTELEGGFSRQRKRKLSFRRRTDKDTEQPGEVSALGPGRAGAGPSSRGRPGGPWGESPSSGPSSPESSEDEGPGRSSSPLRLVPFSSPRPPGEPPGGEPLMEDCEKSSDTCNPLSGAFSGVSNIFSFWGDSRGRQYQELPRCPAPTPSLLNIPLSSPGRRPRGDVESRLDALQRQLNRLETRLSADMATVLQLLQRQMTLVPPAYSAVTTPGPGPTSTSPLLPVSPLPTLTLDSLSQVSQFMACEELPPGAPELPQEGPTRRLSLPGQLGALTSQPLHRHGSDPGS
# Outline: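 Blockade is seen as reduced FluxOR thallium-flux fluorescence in U2OS cells expressing hERG from a BacMam construct, in Opti-MEM with 2% FCS. Concentration-response data fitted to the Hill equation for AC50.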
# [6] = target: Thyroid hormone receptor beta (Homo sapiens) (UniProt P10828); experiment: qHTS assay for small molecule antagonists of thyroid hormone receptor beta signaling (AID 588547; active = well fitted inhibition curve with a large enough effect in the signal ratio, with a control signal flat, not every such curve was filed as active; the % refers to the signal ratio;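 also: cells stimulated with 0.4 nM T3 agonist during compound exposure; series mostly up to about 77 µM; % is scaled to controls: 0 for no effect and ±100 for the full control effect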); settings: TR-UAS-bla HEK293, beta-lactamase ratio, antagonist mode, 18 h
# Sequence of Thyroid hormone receptor beta (Homo sapiens) (P10828 whole entry, looked up): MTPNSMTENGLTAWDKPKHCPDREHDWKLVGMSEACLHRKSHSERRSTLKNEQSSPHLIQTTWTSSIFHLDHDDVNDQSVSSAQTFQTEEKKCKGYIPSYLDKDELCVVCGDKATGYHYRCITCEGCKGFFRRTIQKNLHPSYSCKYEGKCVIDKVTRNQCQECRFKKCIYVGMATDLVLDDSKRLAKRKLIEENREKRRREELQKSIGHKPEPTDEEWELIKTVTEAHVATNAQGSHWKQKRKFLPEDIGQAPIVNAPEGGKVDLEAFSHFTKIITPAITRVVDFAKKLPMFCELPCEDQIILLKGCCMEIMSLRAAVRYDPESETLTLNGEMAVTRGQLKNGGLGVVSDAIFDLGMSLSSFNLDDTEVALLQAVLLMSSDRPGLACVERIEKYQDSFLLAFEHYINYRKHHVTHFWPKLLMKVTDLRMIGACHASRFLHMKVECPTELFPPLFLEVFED
# Outline: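 Inhibition of T3-driven (0.4nM final) beta-lactamase reporter activity was measured over 0.59 nM to 92 uM compound after 18 h at 37 C. The cells were GripTite HEK293 TR-UAS-bla in charcoal/dextran-stripped serum, with CCF4 ratio read-out and IC50 from Hill fits.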
# [7] = target: Nuclear receptor ROR-gamma (Homo sapiens) (UniProt P51449); experiment: qHTS assay for small molecule antagonists of the retinoid-related orphan receptor gamma (ROR-gamma) signaling pathway (AID 651802; active = well fitted curve in the direction sought with a large enough effect; an effect the other way counts as inactive or inconclusive;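 also: CHO cells with doxycycline-induced ROR-gamma expression; luciferase reporter luminescence driven by ROR response element; series mostly up to about 92 µM; % is scaled to controls: 0 for no effect and ±100 for the full control effect; nearly all actives have a fitted effect of over 60% in size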)
# Sequence of Nuclear receptor ROR-gamma (Homo sapiens) (P51449 whole entry, looked up): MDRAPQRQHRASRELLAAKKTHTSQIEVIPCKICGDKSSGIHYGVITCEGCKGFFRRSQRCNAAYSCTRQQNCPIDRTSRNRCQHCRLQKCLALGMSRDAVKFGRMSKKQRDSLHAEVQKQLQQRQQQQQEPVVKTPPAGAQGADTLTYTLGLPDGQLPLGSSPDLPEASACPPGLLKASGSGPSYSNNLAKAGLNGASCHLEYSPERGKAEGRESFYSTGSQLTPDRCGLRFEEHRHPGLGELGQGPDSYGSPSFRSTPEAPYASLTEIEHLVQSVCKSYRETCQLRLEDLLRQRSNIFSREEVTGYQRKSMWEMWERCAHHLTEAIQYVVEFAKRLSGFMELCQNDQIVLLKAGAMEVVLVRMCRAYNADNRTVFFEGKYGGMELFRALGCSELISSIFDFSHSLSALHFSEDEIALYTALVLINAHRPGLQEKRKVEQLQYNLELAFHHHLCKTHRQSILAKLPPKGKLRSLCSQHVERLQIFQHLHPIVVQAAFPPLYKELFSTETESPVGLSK
# Outline: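 Antagonism is scored as a fall in luminescence from a RORE-luciferase reporter in CHO cells expressing ROR under a TET-inducible promoter, measured 16hr after doxycycline induction in the presence of compound.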
# [8] = qHTS assay for small molecule antagonists of peroxisome proliferator-activated receptor delta signaling (AID 588535; active = well fitted inhibition curve with a large enough effect in the signal ratio, with a control signal flat, not every such curve was filed as active; the % refers to the signal ratio;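 as to max response: cells co-treated with a PPAR-delta agonist as stimulator during compound exposure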); settings: HEK293T PPARd-UAS-bla, beta-lactamase FRET ratio, 18 h; 460 nm channel
# Outline: (§1)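 Cell-based beta-lactamase assay in antagonist mode: 4000 HEK293T PPAR-delta-UAS-bla cells per well, 5 hr preincubation then 18 hr compound incubation at 37 C. IC50 obtained by Hill equation fitting.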
# [9] = target: Peroxisome proliferator-activated receptor delta (Homo sapiens) (UniProt Q03181); experiment: as above
# Outline: as §1
# [10] = target: Vitamin D3 receptor (Homo sapiens) (UniProt P11473); experiment: qHTS assay for small molecule agonists of vitamin D receptor signaling (AID 588543);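 also: 0% = DMSO basal and 100% = reference agonist control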
# Sequence of Vitamin D3 receptor (Homo sapiens) (P11473 whole entry, looked up): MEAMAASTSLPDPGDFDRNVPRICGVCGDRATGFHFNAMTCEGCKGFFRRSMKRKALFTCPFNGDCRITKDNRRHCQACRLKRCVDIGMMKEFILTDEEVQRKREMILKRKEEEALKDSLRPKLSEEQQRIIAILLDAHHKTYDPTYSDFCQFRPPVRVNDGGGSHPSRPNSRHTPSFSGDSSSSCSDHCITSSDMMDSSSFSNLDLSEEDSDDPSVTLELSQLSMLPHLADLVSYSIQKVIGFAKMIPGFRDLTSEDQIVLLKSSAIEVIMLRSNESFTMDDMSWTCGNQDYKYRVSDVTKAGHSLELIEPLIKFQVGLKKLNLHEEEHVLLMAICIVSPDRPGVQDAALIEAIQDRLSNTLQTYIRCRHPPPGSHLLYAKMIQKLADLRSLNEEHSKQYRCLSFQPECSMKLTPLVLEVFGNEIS
# Outline: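 Measured: β-lactamase reporter activity (CCF4, 405 nm excitation, 460/530 nm emission) in HEK293T VDR-UAS-bla cells after 16 h compound exposure at 37 °C. Normalization against 50 nM 1α,25-dihydroxyvitamin D3 and DMSO; Hill-fit EC50.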
# [11] = qHTS assay for small molecule agonists of retinoid X receptor alpha signaling (AID 588544); settings: HEK293T RXRa-UAS-bla, beta-lactamase reporter, 18 h; 530 nm emission
# [12] = target: Thyroid hormone receptor beta (Homo sapiens) (UniProt P10828); experiment: qHTS assay for small molecule agonists of thyroid hormone receptor beta signaling (AID 588545);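 also: 0% = DMSO only and 100% = 10 nM T3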
# Outline: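 TR-UAS-bla-GripTite HEK 293 cells in medium with 2% charcoal/dextran FBS, 0.1 mM NEAA and 1 mM sodium pyruvate were treated with titrated compounds for 18 hrs at 37 C. Beta-lactamase reporter was read with CCF4 dye (ex 405, em 460/530 nm); EC50 from Hill fits.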
# [13] = qHTS assay for small molecule activators of the nuclear factor-kappa B (NF-kB) signaling pathway (AID 651749; active = well fitted activation curve with a large enough effect in the signal ratio; the % refers to the signal ratio; also: series mostly up to about 77 µM; % of control where 0% means no effect); settings: NF-kB-bla ME-180 cells, beta-lactamase FRET ratio, 16 h; activation: stronger effect = higher value
# Outline: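 Stably transfected ME-180 line; NF-kB response element upstream of beta-lactamase. Treatment: compound or DMSO, 16 hr. Detection: fluorescent FRET substrate.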
# [14] = target: Peroxisome proliferator-activated receptor alpha (Homo sapiens) (UniProt Q07869); experiment: qHTS assay for small molecule agonists of the peroxisome proliferator-activated receptor alpha (PPARalpha) signaling pathway (AID 651778; active = well fitted curve in the direction sought with a large enough effect; an effect the other way counts as inactive or inconclusive; also: % of control where 0% means no effect); settings: PathHunter PPARalpha complementation, chemiluminescence, 6 h; max response: stronger effect = higher value
# Sequence of Peroxisome proliferator-activated receptor alpha (Homo sapiens) (Q07869 whole entry, looked up): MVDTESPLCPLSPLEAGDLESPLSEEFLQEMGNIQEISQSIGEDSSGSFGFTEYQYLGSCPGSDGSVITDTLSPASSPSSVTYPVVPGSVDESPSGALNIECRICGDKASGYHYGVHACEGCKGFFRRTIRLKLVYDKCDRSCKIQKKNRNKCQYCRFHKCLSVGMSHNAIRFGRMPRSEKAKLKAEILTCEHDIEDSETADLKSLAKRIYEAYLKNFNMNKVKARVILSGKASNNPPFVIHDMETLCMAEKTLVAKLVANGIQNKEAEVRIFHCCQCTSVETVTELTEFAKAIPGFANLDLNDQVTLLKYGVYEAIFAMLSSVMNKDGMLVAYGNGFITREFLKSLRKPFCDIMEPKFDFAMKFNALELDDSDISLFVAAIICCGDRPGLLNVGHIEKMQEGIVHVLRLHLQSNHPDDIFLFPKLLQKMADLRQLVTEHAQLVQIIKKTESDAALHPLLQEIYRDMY
# Outline: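 Chemiluminescence from complemented enzyme reported PPARalpha activation in cells after 6 hr of compound treatment at 37 C. The detection reagent was incubated for 60 min at room temperature, and compounds were scored as agonists.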
# [15] = qHTS assay for small molecule agonists of the antioxidant response element (ARE) signaling pathway measured by Nrf2-dependant transcriptional activity (AID 720636; active = well fitted curve in the direction sought with a large enough effect in the repeat runs; an effect the other way counts as inactive or inconclusive;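 also: HepG2 cells with an ARE-driven luciferase reporter; % of control where 0% means no effect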)
# Outline: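 In HepG2 cells engineered with an Nrf2-responsive luciferase gene, ARE induction was quantified as luminescence after 16 hr compound treatment at 37 C.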
# [16] = qHTS assay for small molecule agonists of the antioxidant response element (ARE) signaling pathway measured by Nrf2-dependant transcriptional activity - cell viability counter screen (AID 720653; active = well fitted curve in the direction sought with a large enough effect in the repeat runs; an effect the other way counts as inactive or inconclusive; also: % is scaled to controls: 0 for no effect and ±100 for the full control effect); settings: ARE-bla HepG2 viability, CellTiter-Glo ATP luminescence, 16 h; max response: stronger effect = lower value
# Outline: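 Cytotoxicity counter screen: intracellular ATP quantified by CellTiter-Glo luminescence in the same ARE-bla HepG2 plates, after 16 h compound exposure and a 2 h beta-lactamase substrate step.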
# [17] = qHTS assay for cell viability of HEK293 cells (AID 743288; active = well fitted curve in the direction sought with a large enough effect; an effect the other way counts as inactive or inconclusive; also: % is scaled to controls: 0 for no effect and ±100 for the full control effect; nearly all actives have a fitted effect of over 50% in size); settings: ATP luminescence (CellTiter-Glo), 18 h; max response: stronger effect = lower value
# Outline: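 Luminescent ATP quantitation served as the viability read-out. Cells (parental HEK293, 2,000/well) received compounds after at least 5 h at 37 C and were exposed for 18 h before a 30 min room-temperature reagent step.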
# [18] = qHTS assay for cell viability of the p53RE-bla HCT-116 cell line (AID 743292; active = well fitted curve in the direction sought with a large enough effect; an effect the other way counts as inactive or inconclusive; also: % is scaled to controls: 0 for no effect and ±100 for the full control effect; nearly all actives have a fitted effect of over 55% in size)
# Outline: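 Intracellular ATP of p53RE-bla HCT-116 cells measured by luciferase luminescence following 16 h compound incubation at 37 C; DMSO-only wells served as vehicle controls.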
# [19] = target: Nuclear receptor subfamily 1 group I member 2 (Rattus norvegicus) (UniProt Q9R1A7); experiment: qHTS assay for small molecule activators of the rat pregnane X receptor (rPXR) signaling pathway (AID 651751; call rule not given here; also: 0% is about no effect); settings: rPXR reporter cells, luciferase (One-Glo), 24 h
# Sequence of Nuclear receptor subfamily 1 group I member 2 (Rattus norvegicus) (Q9R1A7 whole entry, looked up): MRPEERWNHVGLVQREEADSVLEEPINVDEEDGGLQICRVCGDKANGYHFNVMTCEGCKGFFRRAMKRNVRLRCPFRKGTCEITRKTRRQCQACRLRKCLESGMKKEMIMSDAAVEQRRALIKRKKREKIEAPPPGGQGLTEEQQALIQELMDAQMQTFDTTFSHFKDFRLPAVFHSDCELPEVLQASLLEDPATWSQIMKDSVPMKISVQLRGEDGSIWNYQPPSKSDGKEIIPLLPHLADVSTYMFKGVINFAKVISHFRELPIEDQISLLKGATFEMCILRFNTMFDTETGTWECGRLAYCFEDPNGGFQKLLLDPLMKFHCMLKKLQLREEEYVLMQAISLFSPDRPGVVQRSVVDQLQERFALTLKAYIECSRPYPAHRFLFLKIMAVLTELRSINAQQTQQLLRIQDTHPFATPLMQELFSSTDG
structure (smiles),measurement,setting,value
C#CCOC(=O)[C@@H](C)Oc1ccc(Oc2ncc(Cl)cc2F)cc1,activation,[1],-1.83% (inactive)
same,outcome,[2],inactive
COc1cc(Cl)c(OC)cc1N,activation,[1],-0.889% (inactive)
same,outcome,[2],inactive
CC(C)OCC1CO1 (configuration not stated),activation,[1],-0.0386% (inactive)
same,outcome,[2],inactive
CCCOCC(C)OCC(C)O (configuration not stated),activation,[1],1.34% (inactive)
same,outcome,[2],inactive
OCC(O)CO,activation,[1],-1.04% (inactive) and -2.12% (inactive)
same,outcome,[2],inactive
CC(C)C(=O)OCC(C)(C)C(O)C(C)C (configuration not stated),activation,[1],-0.406% (inactive)
same,outcome,[2],inactive
CC(C)(C)c1ccc(C(=O)O)cc1,activation,[1],-9.49% (inactive)
same,outcome,[2],inactive
CC(C)O.CC(C)O.CC(C)O.CC(C)O.[Ti],activation,[1],-5.62% (inactive)
same,outcome,[2],inactive
C=CCCCCCCC=C,activation,[1],-0.711% (inactive)
same,outcome,[2],inactive
O=C(O)CC(C(=O)O)C(CC(=O)O)C(=O)O (configuration not stated),activation,[1],-1.38% (inactive) and -0.082% (inactive)
same,outcome,[2],inactive
Cc1ccc(C)cc1,activation,[1],-1.18% (inactive)
same,outcome,[2],inactive
Cc1ccccc1OCC1CO1 (configuration not stated),activation,[1],-1.27% (inactive)
same,outcome,[2],inactive
CCCCC/C=C/C=C/C=O,activation,[1],3.19% (inactive) and -0.429% (inactive)
same,outcome,[2],inactive
NN(c1ccccc1)c1ccccc1,activation,[1],-1.98% (inactive)
same,outcome,[2],inactive
Cc1ccccc1Br,activation,[1],-2.02% (inactive)
same,outcome,[2],inactive
COc1ccc([N+](=O)[O-])cc1N,activation,[1],0.186% (inactive) and -0.616% (inactive)
same,outcome,[2],inactive
C=C(C)C(=O)OCC(C)C,activation,[1],-0.219% (inactive)
same,outcome,[2],inactive
CN=C(N)NCC1CCOC1 (configuration not stated),activation,[1],-3.33% (inactive) and 1.46% (inactive)
same,outcome,[2],inactive
CC(COc1ccc(C(C)(C)C)cc1)OS(=O)OCCCl (configuration not stated),activation,[1],3.02% (inactive)
same,outcome,[2],inactive
Nc1cccc2c(=O)[nH][nH]c(=O)c12,activation,[1],1.93% (inactive)
same,outcome,[2],inactive
COC(=O)C1CCC(C(=O)OC)CC1 (configuration not stated),activation,[1],-4.06% (inactive)
same,outcome,[2],inactive
NC(=O)Nc1nc2ccccc2[nH]1,activation,[1],-1.18% (inactive)
same,outcome,[2],inactive
CCc1c(C(=O)O)c(=O)cnn1-c1ccc(Cl)cc1,activation,[1],1.28% (inactive)
same,outcome,[2],inactive
CCNc1cc(O)ccc1C,activation,[1],2% (inactive)
same,outcome,[2],inactive
O=C(O)c1ccccc1Cl,activation,[1],1.39% (inactive)
same,outcome,[2],inactive
CC(C)CCCCCCc1ccc(O)cc1,activation,[1],6.07% (inactive)
same,outcome,[2],inactive
CCCCC(CC)CNCC(CC)CCCC (configuration not stated),activation,[1],-2.36% (inactive)
same,outcome,[2],inactive
CCCCCO,activation,[1],-1.91% (inactive)
same,outcome,[2],inactive
CCNc1ccccc1,activation,[1],-3.11% (inactive)
same,outcome,[2],inactive
Cc1ccc2ccc3cccc4ccc1c2c34,Potency,[3],25.1 µM (active)
same,Potency,[4],inactive
same,Potency,[5],inactive
CCCCC(CC)COC(=O)CCCCC(=O)OCC(CC)CCCC (configuration not stated),Potency,[4],inactive
same,activity change % (negative = inhibition),[6],4.91% (inactive)
same,Potency,[7],inactive
CCOP(=O)(OCC)Oc1ccc([N+](=O)[O-])cc1,max response,[8],-45.6%
same,Potency,[9],inactive
same,outcome,[10],inactive
same,max response,[11],-4.35%
same,Potency,[12],inactive
same,activity change % (negative = inhibition),[6],-16.8% (inactive)
same,activation,[13],0.546% (inactive)
same,max response,[14],-2.58% (inactive)
same,Potency,[15],inactive
same,max response,[16],-9.88% (inactive)
same,max response,[17],-2.61% (inactive)
same,Potency,[18],inactive
same,max response,[19],3.26% (inactive)
